Data reported in PubChem BioAssay (NCATS).
Records with an inconclusive call do not appear. Where a call stands in place of a potency, no number is given. Activity calls are given as the source filed them. The call rests on the fitted dose curve; in most records, active means well fitted inhibition curve with a large enough effect; inconclusive means small, poorly fitted or top-dose-only effect; inactive means flat fitted curve, though single readings scatter.
Potency means the concentration at half of the fitted maximal effect.

Assay: qHTS to identify inhibitors of the type 1 interferon - major histocompatibility complex class I in skeletal muscle: primary screen against the NCATS Pharmaceutical Collection (AID 1347407)
Conditions: human skeletal muscle cells, IFN-b-induced MHC-I HiBiT luminescence, 24 h; series mostly up to 45.9 µM
From the text: Assay Submitter (PI): Travis B. Kinder Ph.D. & James Inglese Ph.D.
Assay Development and Screening Technology Laboratory (ADST)
National Center for Advancing Translational Sciences (NCATS), Rockville, MD
National Institute of Health (NIH), Bethesda, Maryland
Idiopathic inflammatory myopathies, collectively referred to as myositis, are a group of rare autoimmune diseases characterized by skeletal muscle inflammation, weakness, and usually accompanied by systemic pathologies of the skin, lungs, or vasculature. Current immunosuppressive therapies and glucocorticoids are often not curative and are accompanied by harsh side effects, especially in children with juvenile myositis. We initiated a drug repurposing and development program to identify more targeted, less toxic therapeutics to treat myositis. Although its cause is not known, muscle from a subset of patients have an abundance of the inflammatory type 1 interferon (IFN) and a down-stream product major histocompatibility complex class I (MHC class I), which are both thought to contribute to damage and weakness. We conducted quantitative high throughput screening on 6,576 compounds (4,679 unique) through a series of cell-based assays to identify those that inhibit the IFN-stimulated expression of MHC class I in muscle precursor cells (myoblasts). The compound identification and evaluation strategy utilized a primary screen with reporter-tagged MHC class I in genome-engineered myoblasts, ATP content counter screen for viability, HLA-ABC immunofluorescence secondary screen, and HLA-B RT-qPCR tertiary screen.
The primary screen utilized CRISPR/Cas9 genome-engineering of immortalized human myoblasts, C25cl48, where a pro-luminescent reporter HiBit was fused to the C-terminus of endogenous MHC class I allele HLA-B*08:01 (HLA-B HiBit myoblasts). HiBit is an 11 amino acid fragment of NanoLuc luminescent reporter (Promega Corporation), and when complexed to the larger LgBit fragment, the reconstituted enzyme produces light in the presence of furimazine substrate (Schwinn et al., 2018). Briefly, HLA-B HiBit myoblasts were plated into 1536-well plates, treated with 4.0 ng/ml human IFN-beta and 2,816 compounds from the NCATS Pharmaceutical Collection (NPC) that contains all drugs approved in the US, EU, and Japan (Huang et al., 2011) in an 8-point, 1:5 titration with a high final concentration of 46 uM. After 24 hrs of treatment, cells were assayed by Nano-Glo HiBiT Lytic Detection System (Promega) and luminescence measured by a ViewLux 1430 Ultra HTS (Perkin Elmer).
Huang R, Southall N, Wang Y, Yasgar A, Shinn P, Jadhav A, Nguyen D-T, Austin CP. 2011. The NCGC pharmaceutical collection: a comprehensive resource of clinically approved drugs enabling repurposing and chemical genomics. Sci Transl Med 3:80ps16. doi:10.1126/scitranslmed.3001862
Schwinn MK, Machleidt T, Zimmerman K, Eggers CT, Dixon AS, Hurst R, Hall MP, Encell LP, Binkowski BF, Wood K V. 2018. CRISPR-Mediated Tagging of Endogenous Proteins with a Luminescent Peptide. ACS Chem Biol 13:467-474. doi:10.1021/acschembio.7b00549
PROTOCOL TABLE (as described by Inglese et al., 2007)
SEQUENCE No. (e.g., 1, 2, 3, etc.); […] (e.g., Cells, Incubation, Reagent, etc.); VALUE; DESCRIPTION
1a; Cells; 5 uL; Use a Multidrop Combi (Thermo Scientific) to seed 350 cells/well into nine Greiner 1536 well white/solid bottom, high base, TC plates in 5 ul/well of iHSKM growth medium (GM) without dexamethasone into columns 1+2. Add metal lids with gas-exchange holes
1b; Cells; 5 uL; Use a Multidrop Combi (Thermo Scientific) to seed 350 cells/well into nine Greiner 1536 well white/solid bottom, high base, TC plates in 5 ul/well of iHSKM GM without dexamethasone + 4 ng/ml IFN-b into columns 3 - 48. Add metal lids with gas-exchange holes
2; Incubate; 1 hr; Incubate at 37 C, 5% CO2, 95% RH
[…]
In the case of O=C(N[C@@H]1N=C(c2ccccc2F)c2cccc3c2N(CC3)C1=O)c1cc2ccccc2[nH]1, the Potency is reported as “inactive”. For CCOC(=O)NC(O)C(Cl)(Cl)Cl (stereo not given), the Potency was “inactive”. For COc1cc(N)c(Cl)cc1C(=O)NC1CN2CCC1CC2 (stereo not given), the Potency was “inactive”. For C=CCN1CC[C@]23CCCC[C@H]2[C@H]1Cc1ccc(O)cc13, the Potency was “inactive”. With C[C@@H]1CN(C2CCC(C#N)(c3ccc(F)cc3)CC2)CC[C@]1(C(=O)O)c1ccccc1 (stereo not given in full) the Potency was “inactive”. With Cc1c(Cl)c(=O)oc2cc(OP(=O)(OCCCl)OCCCl)ccc12 the Potency was “inactive”. In the case of C[N+](C)(C)CCOC(=O)C(O)(c1ccccc1)c1ccccc1, the Potency is reported as “inactive”. In the case of C=CCOC(Cn1ccnc1)c1ccc(Cl)cc1Cl (stereo not given), the Potency is reported as “inactive”. With OC(O)C(Cl)(Cl)Cl the Potency was “inactive”. With CN1C(=O)CN=C(c2ccccc2)c2cc([N+](=O)[O-])ccc21 the Potency was “inactive”. In the case of Oc1ccc([C@H]2CNCc3c2ccc(O)c3O)cc1O, the Potency is reported as “inactive”. For C[N+]1(C)[C@@H]2CC[C@H]1CC(OC(=O)C(CO)c1ccccc1)C2 (stereo not given in full), the Potency was “inactive”. In the case of CC(C)=C[C@@H]1[C@@H](C(=O)OCc2coc(Cc3ccccc3)c2)C1(C)C, the Potency is reported as “inactive”. With c1cc2c(c(N3CCNCC3)c1)OCCO2 the Potency was “inactive”. With CCc1ccc(C2CCNCC2)cc1 the Potency was “inactive”. With c1ccc2nc(N3CCNCC3)ccc2c1 the Potency was “inactive”. With CN1C(=O)CN=C(c2ccccc2)c2cc(Cl)ccc21 the Potency was “inactive”. With Oc1c(Br)cc(Br)cc1Br the Potency was “inactive”. In the case of O=C1CN2CCOC2(c2ccccc2Cl)c2cc(Cl)ccc2N1 (stereo not given), the Potency is reported as “inactive”. For C[C@@H]1O[C@@H](O[C@@H]2C=C3CC[C@@H]4[C@H](CC[C@]5(C)[C@@H](c6ccc(=O)oc6)CC[C@]45O)[C@@]3(C)CC2)[C@H](O)[C@H](O)[C@H]1O, the Potency was 0.0033 µM (active). In the case of CC[C@H]1C[C@@H]2C[C@H]3c4[nH]c5ccc(OC)cc5c4CCN(C2)[C@@H]13, the Potency is reported as “inactive”. In the case of C[C@H]1C(=O)O[C@@H]2CCN3CC=C(COC(=O)[C@](C)(O)[C@]1(C)O)[C@H]23, the Potency is reported as “inactive”. With C[C@H](CN1CCOCC1)C(C(=O)N1CCCC1)(c1ccccc1)c1ccccc1 the Potency was “inactive”. With O=C(NC(=O)c1c(F)cccc1F)Nc1cc(Cl)c(OC(F)(F)C(F)C(F)(F)F)cc1Cl (stereo not given) the Potency was “inactive”. With C[C@@H]1CC[C@H]2[C@@H](C)C(=O)O[C@@H]3O[C@@]4(C)CC[C@@H]1[C@]32OO4 the Potency was “inactive”. For CN1C[C@@H](NS(=O)(=O)N(C)C)C[C@@H]2c3cccc4c3c(cn4C)C[C@H]21, the Potency was “inactive”. In the case of O=c1n(Cl)c(=O)n(Cl)c(=O)n1Cl, the Potency is reported as “inactive”. With Cc1ccc([N+](=O)[O-])[c]2c1[O][Hg]2 the Potency was 11.8 µM (active). With Cc1nc2ccccc2c(=O)n1-c1ccccc1Cl the Potency was “inactive”. With C[N+]1(CCC(C(N)=O)(c2ccccc2)c2ccccc2)CCCCC1 the Potency was “inactive”. In the case of COc1cc(CC(C)N)cc2c1OCO2 (stereo not given), the Potency is reported as “inactive”. For COc1cc(C[C@@H](C)N)c(OC)cc1Br, the Potency was “inactive”. For COC(=O)C1=CCCN(C)C1, the Potency was “inactive”. With CC(Cc1ccccc1)NCc1ccccc1Cl (stereo not given) the Potency was “inactive”. In the case of CC(CC(C#N)(c1ccccc1)c1ccccc1)N(C)C (stereo not given), the Potency is reported as “inactive”. In the case of CN1C2CCC(C)(C)C1CC(OC(=O)C(O)(c1cccs1)c1cccs1)C2 (stereo not given), the Potency is reported as “inactive”. In the case of COCC(=O)N(c1c(C)cccc1C)C(C)C(=O)OC (stereo not given), the Potency is reported as “inactive”. In the case of CN(C)CCc1c[nH]c2cccc(O)c12, the Potency is reported as “inactive”. For Clc1ccc(CO/N=C(\Cn2ccnc2)c2ccc(Cl)cc2Cl)c(Cl)c1, the Potency was “inactive”. In the case of CC(=O)OC1(c2ccccc2)CCN(CCc2ccccc2)CC1, the Potency is reported as “inactive”.
